Experimental data taken from the supplement of paper PMC6555819.

What follows are sequences tested on RXRa homodimer (NR concentration 180 nM) (assay: PBM binding z-score (relative to random genomic background probes); higher = stronger binding; sequences stand for … in GC…GCGATTGACAGCGTAGAATGAAGG).
Summary of the method: (§1)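 Ligand-free nuclear receptor dimers were bound for 1 h to custom Agilent 4×180K protein-binding microarrays. Detection used antibodies against each partner (one per run). Binding z-scores rest on regression-normalized fluorescence, with random background probes as the reference.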

Row | Sequence | PBM binding z-score
1 | CCTTACGGGTCACTGCCAGGTTATAGCATTTGGA | 4.62
2 | TCTTGCAGATCAAGCAGGTTAAGAAAGCCTGAGT | -0.0969
3 | AGAACGAGGACAATGAGTTGATAGCACGGGTGGC | 0.454
4 | TCGAGTAGGTTAGTCGGGGCATTCACCCAACATA | 0.097
5 | ATATGTAGGTTACATCTGGGTCATTCAGGCTATG | 2.38
6 | CCGAGTAGGTTATTGGGCATTCAGGCAACGGTGA | 0.183
7 | CCTGCTAGGTCAATAGTCAGCTAAAGCAGCTCGC | 1.42
8 | CGTCCAAGGTCAAGGTCAGTTAAAGAGACTCGAA | 6.66
9 | CAAACTAGGTCAAAGGACAAAGTCGAGCCAACCA | 3.31
10 | ACAGGCAGGTGATGAAGGTAACTCAGGCTATCAT | 0.0459
11 | CCGTACGGGTCACTGACAGGTTATAGCATTTGGA | 5.53
12 | CCTAGCAGGCCAATCTGGGTCACTCAAGGCTTGA | 0.984
13 | CAAACTAGGTCAAGGTCAAGGTCGGTTTGTGCCA | 6.62
14 | GTTTACGGGTCAAAGGTTATAGCATGAATAGAAT | 9.23
15 | GCTGCTAGGTCAGGGTGGTCAGCTAACGGGTACG | 1.41
16 | CCAGACAGGTGAGCAGGTAACTCAGCCTCGATTA | -0.115
17 | TAGCCTAGGCCATTGGGCCAGTATAGTACGCATC | -0.506
18 | GCGACTGGGGCAAAGCAGGTTACGATAAGGTTGG | 0.354
19 | CGTACGAGGGCATGAGTTGATAGCAAATGCCGAT | 1.03
20 | GTACCAAGGTGAATAGGTCCTTGATGAGTAGGCG | 0.785

Row | Sequence | PBM binding z-score
21 | GTCCCAAGGTGAATAGGTCGTTGATGAGTAGGCG | 1.67
22 | GGAACGAGGGAAAAGTTGATAGCATCTGTCGACG | -0.0103
23 | TCGAGTAGGTTAGTGGCATTCAGAATGGCGTCGA | -0.235
24 | CAAACTAGGTCGCGAAAGGTCAAAGTCGAATGAC | 7.33
25 | TCAGACAGATGAAGGTAACTCAGGTACGCAGTCG | 0.965
26 | TAGCCTAGGTCATGGGCCCGTATACCACGCGAAC | 3.53
27 | CGTCCAAGGTCAGGGAGGTCAGTGAATGCCGAGT | 6.37
28 | AGTCAAAGTTCATCTAGGTACCGTAAGATATGCT | 4.36
29 | TCTTATAGGTAAAAGGTGAAAGTCGGTGTGGTAA | 3.2
30 | TCGAGTACGTTAGGGGCATTCAGAATGGCGTCGA | 0.3
31 | ATATCTAGGTAAGACTCAGTTCAGTGAAGAACGC | 0.354
32 | GATACAGGGTCAAGGCCAGAGTCCGCGTATTGAT | 5.5
33 | TCGTATAGGTAAATGCTAGGTGAAAGTCCGATCT | 0.407
34 | TCTTGTAGATCAAGCACGTTAAGAAAGCCTGAGT | 0.234
35 | CCTGCTAGGTCATTGGTCAGCTAAAGCAGCTCGC | 2.61
36 | TTACCAAGGGGAAGGTCGTTGATCCCTCTGTAGA | 0.898
37 | ATACCAAGGTGAACGTGAGGTCGTTGATACTAAC | 2.68
38 | GCTATTAGTTGGAAGGGCAACCGAATGATTCTCG | 0.0792
39 | TCTTGTAGATCAAGCAGCTTAAGAAAGCCTGAGT | -0.293
40 | CCGAGTAGGTTATGGGGCGTTCAGGCAACGGTGA | 0.251

What follows are sequences tested on THRa:RXRa (NR concentration 90 nM, RXRa partner concentration 90 nM) in the same assay as above.
Summary of the method: as §1

Row | Sequence | PBM binding z-score
41 | CCTTACGGGTCACTGCCAGGTTATAGCATTTGGA | 3.4
42 | TCTTGCAGATCAAGCAGGTTAAGAAAGCCTGAGT | 0.0949
43 | AGAACGAGGACAATGAGTTGATAGCACGGGTGGC | 2.19
44 | TCGAGTAGGTTAGTCGGGGCATTCACCCAACATA | 1.31
45 | ATATGTAGGTTACATCTGGGTCATTCAGGCTATG | 3.17
46 | CCGAGTAGGTTATTGGGCATTCAGGCAACGGTGA | 0.0204
47 | CCTGCTAGGTCAATAGTCAGCTAAAGCAGCTCGC | 1.74
48 | CGTCCAAGGTCAAGGTCAGTTAAAGAGACTCGAA | 4.4
49 | CAAACTAGGTCAAAGGACAAAGTCGAGCCAACCA | 2.92
50 | ACAGGCAGGTGATGAAGGTAACTCAGGCTATCAT | 0.973
51 | CCGTACGGGTCACTGACAGGTTATAGCATTTGGA | 2.97
52 | CCTAGCAGGCCAATCTGGGTCACTCAAGGCTTGA | 3.9
53 | CAAACTAGGTCAAGGTCAAGGTCGGTTTGTGCCA | 4.54
54 | GTTTACGGGTCAAAGGTTATAGCATGAATAGAAT | 3.94
55 | GCTGCTAGGTCAGGGTGGTCAGCTAACGGGTACG | 2.12
56 | CCAGACAGGTGAGCAGGTAACTCAGCCTCGATTA | 0.218
57 | TAGCCTAGGCCATTGGGCCAGTATAGTACGCATC | -0.321
58 | GCGACTGGGGCAAAGCAGGTTACGATAAGGTTGG | 2.97
59 | CGTACGAGGGCATGAGTTGATAGCAAATGCCGAT | 1.37
60 | GTACCAAGGTGAATAGGTCCTTGATGAGTAGGCG | 1.23

Row | Sequence | PBM binding z-score
61 | GTCCCAAGGTGAATAGGTCGTTGATGAGTAGGCG | 2.06
62 | GGAACGAGGGAAAAGTTGATAGCATCTGTCGACG | -0.553
63 | TCGAGTAGGTTAGTGGCATTCAGAATGGCGTCGA | -0.441
64 | CAAACTAGGTCGCGAAAGGTCAAAGTCGAATGAC | 4.79
65 | TCAGACAGATGAAGGTAACTCAGGTACGCAGTCG | 1.03
66 | TAGCCTAGGTCATGGGCCCGTATACCACGCGAAC | 3.13
67 | CGTCCAAGGTCAGGGAGGTCAGTGAATGCCGAGT | 4.58
68 | AGTCAAAGTTCATCTAGGTACCGTAAGATATGCT | 3.05
69 | TCTTATAGGTAAAAGGTGAAAGTCGGTGTGGTAA | 1.8
70 | TCGAGTACGTTAGGGGCATTCAGAATGGCGTCGA | 0.637
71 | ATATCTAGGTAAGACTCAGTTCAGTGAAGAACGC | 0.631
72 | GATACAGGGTCAAGGCCAGAGTCCGCGTATTGAT | 3.52
73 | TCGTATAGGTAAATGCTAGGTGAAAGTCCGATCT | 1.48
74 | TCTTGTAGATCAAGCACGTTAAGAAAGCCTGAGT | -0.341
75 | CCTGCTAGGTCATTGGTCAGCTAAAGCAGCTCGC | 2.79
76 | TTACCAAGGGGAAGGTCGTTGATCCCTCTGTAGA | 0.64
77 | ATACCAAGGTGAACGTGAGGTCGTTGATACTAAC | 4.11
78 | GCTATTAGTTGGAAGGGCAACCGAATGATTCTCG | -0.126
79 | TCTTGTAGATCAAGCAGCTTAAGAAAGCCTGAGT | -0.48
80 | CCGAGTAGGTTATGGGGCGTTCAGGCAACGGTGA | 0.608
